Screening results as filed in PubChem BioAssay.
This is a sample that favours compounds with a hit; in the whole collection about 2.1% have one here.
YB-1 expression – YB-1 expression inhibition; delta delta Cp (YB-1 minus CDIP) (test concentration not listed); 30,000 tested, 0.37% active; U2OS, qRT-PCR YB-1 vs CDIP delta delta Cp, 16 h; active compounds read high; zero = DMSO, each unit about twofold;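 active means delta delta Cp rounded down to an integer at or above 3, about 3 SD of DMSO wells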;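 further: higher means less YB-1 transcript or more CDIP transcript relative to DMSO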
ROS inducer – cancer cell ROS induction; ROS induction (% of piperlongumine), % at 10 µM; AID 624156; 46,000 tested, 2% active; U2OS ROS induction, H2DCF-DA fluorescence; in the data active means ROS induction above about 79%, passing the limit was not always enough
Each line names hits and unclear results; the compound was inactive in the other large screens.

Cc1ccc2c(cnn2C(=O)CCCC(=O)NC2CCCC(C)C2C)c1 (stereo unspecified)	none (no result: YB-1 expression)
CCCc1cc(N2CCN(c3ccccc3)CC2)n2c(nc3ccccc32)c1C#N	none (no result: YB-1 expression)
COc1ccc2cc(C(C)C(=O)Nc3ccc(OC(F)(F)F)cc3)ccc2c1 (stereo unspecified)	none (no result: YB-1 expression)
COc1ccc(-c2cc(C(F)(F)F)n3nc(C(=O)NCc4ccco4)cc3n2)cc1OC	none (no result: YB-1 expression)
c1ccc(Oc2ncnc3sc4c(c23)CCCC4)cc1	none (no result: YB-1 expression)
Nc1nnnn1/N=C\C=C\c1ccccc1	none (no result: YB-1 expression)
O=C(NCCc1ccccc1)c1cc2c(ccc3ccccc32)o1	none (no result: YB-1 expression)
Cc1cc(-c2nc(-c3ccnn3S(=O)(=O)c3cccc(C(F)(F)F)c3)cs2)no1	none (no result: YB-1 expression)
COc1ccc(-c2oc3ccc(OC)cc3c(=O)c2O)c(OC)c1	none (no result: YB-1 expression)
COc1ccc(-c2oc3c(OC)c(OC)c(OC)c(O)c3c(=O)c2OC)cc1OC	ROS inducer 102
CCCCc1c(C)c(C#N)c2nc3ccccc3n2c1NCCN1CCOCC1	ROS inducer 96 (no result: YB-1 expression)
C[C@@H]1CN([C@@H](C)CO)C(=O)c2cccc(N(C)C)c2O[C@H]1CN(C)Cc1ccccc1	YB-1 expression 14
C[C@H](CO)N1C[C@H](C)[C@H](CN(C)C)Oc2ccc(NC(=O)CCN3CCOCC3)cc2CC1=O	ROS inducer inconclusive
CSCCC(C(=O)O)N1C(=O)/C(=C/c2cccnc2)SC1=S (stereo unspecified)	none (no result: YB-1 expression)
COc1cc2oc(-c3ccccc3)cc(=O)c2c(OC)c1OC	ROS inducer 90
C[C@@H]1CN([C@H](C)CO)C(=O)c2cccc(NS(=O)(=O)c3ccccc3)c2O[C@@H]1CN(C)Cc1ccc(Cl)c(Cl)c1	none
Cc1nn2c3c(cnc2c1-c1ccccc1)C(=O)CC(C)(C)C3	none (no result: YB-1 expression)
COc1ccc([Si](C)(C)[C@H]2[C@H](CCn3cc(CCO)nn3)O[C@@]3(C(=O)N(Cc4cccc(N5CCOC5=O)c4)c4ccccc43)[C@@H]2C)cc1	ROS inducer 107
CCc1ccc2c(c1)=C(c1[nH]c(=S)[nH]c1O)C(=O)N=2	ROS inducer 124
COc1cccc(NCc2cn(-c3ccccc3)nc2-c2cccs2)c1	none (no result: YB-1 expression)
C[C@@H]1CN([C@@H](C)CO)C(=O)c2cc(NC(=O)Cc3ccccc3)ccc2O[C@@H]1CN(C)Cc1ccc(-c2ccccc2)cc1	none
Cc1noc(C)c1NC(=O)Nc1cccc2c1O[C@H](CN(C)Cc1ccc(Oc3ccccc3)cc1)[C@@H](C)CN([C@@H](C)CO)C2=O	ROS inducer 88
C[C@H]1CN([C@@H](C)CO)C(=O)c2cccc(NC(=O)c3ccc(-c4nccs4)cc3)c2O[C@H]1CN(C)Cc1ccc(C(F)(F)F)cc1	ROS inducer 109
COc1ccc(NC(=O)N(C)C[C@@H]2Oc3ccc(NC(=O)c4ccncc4)cc3CC(=O)N([C@H](C)CO)C[C@H]2C)cc1	ROS inducer 93.7
COc1ccc(C2CC(=O)C3=C(C2)Nc2ccccc2N(C(C)=O)C3c2ccccc2)cc1 (stereo unspecified)	none (no result: YB-1 expression)
COc1ccc(CN(C)C[C@@H]2Oc3ccc(NS(=O)(=O)c4cn(C)cn4)cc3CC(=O)N([C@H](C)CO)C[C@H]2C)cc1	ROS inducer 94.8
CCOc1ccc(CCNC(=O)Cn2ncn3nc(-c4cccs4)cc3c2=O)cc1OCC	none (no result: YB-1 expression)
CC(N=Cc1nc2ccccc2n1C)C12CC3CC(CC(C3)C1)C2 (stereo unspecified)	none (no result: YB-1 expression)
Cc1ccc(Cl)cc1N1CCN(C(=O)CCN2C(=O)COc3ccccc32)CC1	none (no result: YB-1 expression)
CC12CCC(c3c1nn(-c1ccccc1)c3C(F)(F)F)C2(C)C (stereo unspecified)	none
C[C@@H]1CN([C@@H](C)CO)C(=O)c2cc(NC(=O)C3CC3)ccc2O[C@@H]1CN(C)C(=O)Nc1ccc(C(F)(F)F)cc1	ROS inducer 80
NC(=O)c1ccc(C(=O)c2ccccc2)cc1	none (no result: YB-1 expression)
Cc1ccc(S(=O)(=O)c2cc3c(=O)n4ccccc4nc3n(Cc3ccccc3)c2=N)cc1	none (no result: YB-1 expression)
C[C@@H]1CN([C@H](C)CO)C(=O)Cc2cc(NS(C)(=O)=O)ccc2O[C@@H]1CN(C)Cc1ccccc1	none
CNC(=O)Cn1cc2c(n1)CCC(C)C2 (stereo unspecified)	none (no result: YB-1 expression)
CC(CC(=O)NCc1ccccc1)CC1=NS(=O)(=O)c2ccccc2N1 (stereo unspecified)	none (no result: YB-1 expression)
O=C(O)c1cccc(S(=O)(=O)NCC2CCCO2)c1 (stereo unspecified)	none (no result: YB-1 expression)
O=C(NN1C(=O)/C(=C\c2cccnc2)SC1=S)c1ccccc1	ROS inducer 78.6
Cc1ccc(CSCC2COC(c3cccs3)=N2)cc1 (stereo unspecified)	none (no result: YB-1 expression)
Cc1noc(C)c1NC(=O)Nc1ccc2c(c1)CC(=O)N([C@@H](C)CO)C[C@H](C)[C@H](CN(C)Cc1ccc3c(c1)OCO3)O2	ROS inducer 124
Cc1ccc(N(CC(=O)c2ccccc2)CC(=O)c2ccc(Cl)cc2)cc1	none (no result: YB-1 expression)
CCC(C)NC(=O)CSc1nc2ccsc2c(=O)n1Cc1ccc(OC)cc1 (stereo unspecified)	none (no result: YB-1 expression)
COc1ccccc1CN(C)C[C@H]1OCc2cnnn2CCCC(=O)N([C@H](C)CO)C[C@H]1C	ROS inducer 113
COc1ccc(NC(=O)Nc2ccc3c(c2)C(=O)N([C@H](C)CO)C[C@H](C)[C@H](CN(C)Cc2ccc(C(=O)O)cc2)OCCCC[C@@H](C)O3)cc1	none
CCOC(=O)Cn1cnc2c(nnn2-c2ccc(C)cc2)c1=O	none (no result: YB-1 expression)
CCN(CC)c1cc(-c2cccs2)nc(SCC(=O)c2cccs2)c1C#N	ROS inducer 220
COc1ccc(CN(C)C[C@H]2OCCCC[C@@H](C)Oc3ccc(NS(=O)(=O)c4ccc(F)cc4)cc3C(=O)N([C@H](C)CO)C[C@@H]2C)cc1	none
Cc1noc(C)c1NC(=O)Nc1ccc2c(c1)CC(=O)N([C@H](C)CO)C[C@H](C)[C@H](CN(C)Cc1ccc3c(c1)OCO3)O2	none
CSc1sc(C(=O)Sc2ccccc2)cc1S(=O)(=O)C(C)C	ROS inducer 80
C[C@@H]1CN([C@H](C)CO)C(=O)c2cc(NC(=O)C3CC3)ccc2O[C@H]1CN(C)C(=O)Nc1ccc(C(F)(F)F)cc1	none
C=CCc1c(C)c(C#N)c2nc3ccccc3n2c1NCCc1ccc(OC)c(OC)c1	ROS inducer 133 (no result: YB-1 expression)
Cc1ccc(S(=O)(=O)N(C)C[C@@H]2Oc3ccc(NS(=O)(=O)c4ccc(Cl)cc4)cc3CC(=O)N([C@H](C)CO)C[C@H]2C)cc1	none
